Results taken from the supplement of paper PMC7057948, “A genome-wide approach for identification and characterisation of metabolite-inducible systems” (Nature Communications, 2020).

These molecules were tested on HpdA/P_H16_RS24175 L-tyrosine biosensor (pEH158) (assay: relative induction of RFP reporter vs primary effector (background-corrected); higher = stronger activation of the biosensor). Details: inducer concentration 5 mM; 6 h; Cupriavidus necator H16; minimal medium + 0.4% gluconate.
Protocol: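 C. necator H16 strains, each carrying one of 21 transcription factor/inducible promoter–mRFP biosensor plasmids, were grown in minimal medium in 96-well plates (robotic platform). Each was exposed to 46 structurally or metabolically related compounds at 5 mM at 30 °C. OD-normalised RFP fluorescence was read 6 h later and expressed as relative induction (%) = 100 × (FL compound − FL uninduced)/(FL primary inducer − FL uninduced); mean of n=4.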
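Note: RFP excited at 585 nm with emission read at 620 nm, culture medium blanks subtracted from fluorescence and absorbance prior to normalisation.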

Row | Structure (SMILES) | relative induction of RFP reporter
1 | C[C@@H](O)C(=O)O [D-lactate] | -0.202%
2 | C[C@H](N)C(=O)O [L-alanine] | -0.194%
3 | NCC(=O)O [glycine] | -0.0404%
4 | CC(=O)CCC(=O)O [levulinic acid] | -0.244%
